According to PubChem BioAssay AID710 (SRMLSC, 2007):
The whole screen tested about 98,000 compounds, of which about 150 (0.15%) were called active.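 The calls were made as follows: active = growth inhibition above about 50% at one test dose (limit read from the data); inactive = the rest.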 This excerpt belongs to a sample that is enriched for actives.

Experiment: antibacterial activity against E. coli BW25113 – strain BW25113, expanded library, OD600, primary screen (AID 710);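 also: growth measured after 20 h incubation at 37 °C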
Settings: OD600 absorbance, at 100 µM, active compounds read high

Growth inhibition, inactive:
C=CCn1c(SCC(=O)c2ccc(Br)cc2)nnc1C(C)NC(=O)Cc1ccc(OC)cc1 (stereo not drawn) 4%, COc1ccc(-c2cn(-c3ccc(C)cc3)c(=O)n2CC(=O)Nc2ccc(OC)c(OC)c2)cc1 -4%, Cc1ccn(C(CC(=O)c2ccc(Br)cc2)C(=O)O)n1 (stereo not drawn) 8%, O=C(/C=C/NNC(=O)c1cccc(Br)c1)c1ccccc1 -3%, COc1ccc(N2CCN(C(=O)CCc3nc(-c4ccc(C)cc4)no3)CC2)cc1 -5%, Cc1cc(C)c(S(=O)(=O)N2C=CC(C(F)(F)F)=NCC2)c(C)c1 7%, CC(Sc1nnc(Cc2ccc([N+](=O)[O-])cc2)o1)C(N)=O (stereo not drawn) 2%, CC(C)C(=O)Nc1cccc(NC(=S)NC(=O)C(c2ccccc2)c2ccccc2)c1 -13%, Nc1c(-c2ccc(F)cc2)cnn1C1CCS(=O)(=O)C1 (stereo not drawn) 15%, CCCCCOC(=O)c1ccc(N2C(=O)C3C4C=CC(C4)C3C2=O)cc1 (stereo not drawn) -5%, O=C(Nc1cccc(Cl)c1)Nc1nnc(-c2ccccc2)o1 2%, CCC(=O)NC(NCC1CCCO1)C(Cl)(Cl)Cl (stereo not drawn) 3%, CCCCNC(=O)C1CCCN(S(=O)(=O)c2ccc(S(=O)(=O)NCC(C)C)cc2)C1 (stereo not drawn) -1%, N=c1ccn(CC(=O)NC(N)=O)c2ccccc12 -4%, Cc1n[nH]c(=S)n1/N=C/c1ccc(Br)o1 -6%, CN1C2CCC1/C(=C\c1ccccc1Cl)C(=O)/C2=C\c1ccccc1Cl -3%, C=CCn1c(-c2ccc3[nH]c(C)c(C)c3c2)n[nH]c1=S 2%, Cc1nnc(SCC(=O)NC2CCCC2)s1 -2%, CCn1c(/C=C/c2ccc([N+](=O)[O-])o2)nc2ccccc2c1=O 6%, Cc1ccc(C2CC2C(=O)NN)cc1 (stereo not drawn) -12%, CCCNC(=O)c1ccccc1NC(=O)CSCc1ccc(OC)cc1 0%, Cn1sc(NC(=O)c2ccccc2)nc1=O -5%, CCOc1cccc(SCc2noc(C(=O)NC(C)C)c2C(=O)O)c1 -4%, COc1cc(CNCc2cccs2)cc(Br)c1OC 5%, COc1ccc(-n2nc(C(=O)NCC(=O)Nc3cccc(C)n3)c3ccccc3c2=O)cc1 -15%, COC(=O)c1ccccc1Oc1c(F)c(F)nc(N2CCOCC2)c1F 7%, COc1ccccc1CSc1nc2ccccc2[nH]1 8%, S=c1nccc(-c2cc(Cl)sc2Cl)[nH]1 3%
